{
  "source": "the supplement of paper PMC8728848",
  "assay_in_all_cases": "glycan array binding signal (z-score within array); higher = stronger binding",
  "settings_in_all_cases": "glycan notation: IUPAC condensed, linker removed",
  "key": {"[1]": {"target": "Fuc(a1-2)Gal(b1-3)GalNAc(a1-3)[Fuc(a1-2)]Gal(b1-4)GlcNAc", "method_in_brief": "(§1)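 The binding signal is a Z-score computed within each array. Data were drawn from 3228 arrays in the Consortium for Functional Glycomics database, restricted to those with a known protein sequence. Scores were averaged over arrays of the same protein sequence at different concentrations or buffers, and over linkers, and negative values can be taken as non-binding.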"}, "[2]": {"target": "Fuc(a1-2)Gal(b1-3)GlcNAc", "method_in_brief": "as §1"}, "[3]": {"target": "Fuc(a1-2)Gal(b1-3)GlcNAc(b1-2)Man(a1-3)[Fuc(a1-2)Gal(b1-3)GlcNAc(b1-2)Man(a1-6)]Man(b1-4)GlcNAc(b1-4)GlcNAc", "method_in_brief": "as §1"}, "[4]": {"target": "Fuc(a1-2)Gal(b1-3)GlcNAc(b1-3)[Gal(b1-4)GlcNAc(b1-6)]Gal(b1-4)Glc", "method_in_brief": "as §1"}, "[5]": {"target": "Fuc(a1-2)Gal(b1-3)GlcNAc6S", "method_in_brief": "as §1"}, "[6]": {"target": "Fuc(a1-2)Gal(b1-4)GlcNAc(b1-2)Man(a1-3)[Fuc(a1-2)Gal(b1-4)GlcNAc(b1-2)Man(a1-6)]Man(b1-4)GlcNAc(b1-4)GlcNAc", "method_in_brief": "as §1"}, "[7]": {"target": "Fuc(a1-2)[Gal(a1-3)]Gal(b1-3)GlcNAc(b1-3)GalNAc", "method_in_brief": "as §1"}, "[8]": {"target": "Fuc(a1-2)[Gal(a1-3)]Gal(b1-4)GlcNAc(b1-2)Man(a1-3)[Fuc(a1-2)[Gal(a1-3)]Gal(b1-4)GlcNAc(b1-2)Man(a1-6)]Man(b1-4)GlcNAc(b1-4)GlcNAc", "method_in_brief": "as §1"}, "[9]": {"target": "Fuc(a1-2)[GalNAc(a1-3)]Gal(b1-4)GlcNAc(b1-6)GalNAc", "method_in_brief": "as §1"}, "[10]": {"target": "Fuc(a1-3)[Gal(b1-4)]GlcNAc", "method_in_brief": "as §1"}, "[11]": {"target": "Gal(a1-3)Gal(b1-4)GlcNAc(b1-2)Man", "method_in_brief": "as §1"}, "[12]": {"target": "Gal(a1-4)Gal(b1-3)GlcNAc(b1-2)Man(a1-3)[Gal(a1-4)Gal(b1-3)GlcNAc(b1-2)Man(a1-6)]Man(b1-4)GlcNAc(b1-4)GlcNAc", "method_in_brief": "as §1"}, "[13]": {"target": "Gal(a1-4)GlcNAc", "method_in_brief": "as §1"}, "[14]": {"target": "Gal(b1-3)Gal(b1-4)GlcNAc", "method_in_brief": "as §1"}, "[15]": {"target": "Gal(b1-3)GlcNAc(b1-3)Gal(b1-4)GlcNAc(b1-2)[Gal(b1-3)GlcNAc(b1-3)Gal(b1-4)GlcNAc(b1-6)]Man(a1-6)[Gal(b1-3)GlcNAc(b1-3)Gal(b1-4)GlcNAc(b1-2)Man(a1-3)]Man(b1-4)GlcNAc(b1-4)[Fuc(a1-6)]GlcNAc", "method_in_brief": "as §1"}, "[16]": {"target": "Gal(b1-3)[Fuc(a1-4)]GlcNAc(b1-2)Man(a1-3)[Gal(b1-3)[Fuc(a1-4)]GlcNAc(b1-2)Man(a1-6)]Man(b1-4)GlcNAc(b1-4)[Fuc(a1-6)]GlcNAc", "method_in_brief": "as §1"}, "[17]": {"target": "Gal(b1-4)Glc", "method_in_brief": "as §1"}, "[18]": {"target": "Gal(b1-4)GlcNAc(b1-3)Gal(b1-3)GalNAc", "method_in_brief": "as §1"}, "[19]": {"target": "Gal(b1-4)GlcNAc(b1-3)Gal(b1-3)GlcNAc", "method_in_brief": "as §1"}, "[20]": {"target": "Gal(b1-4)GlcNAc(b1-3)Gal(b1-4)GlcNAc(b1-3)Gal(b1-4)GlcNAc(b1-2)Man(a1-3)[Gal(b1-4)GlcNAc(b1-3)Gal(b1-4)GlcNAc(b1-3)Gal(b1-4)GlcNAc(b1-2)Man(a1-6)]Man(b1-4)GlcNAc(b1-4)[Fuc(a1-6)]GlcNAc", "method_in_brief": "as §1"}, "[21]": {"target": "Gal(b1-4)GlcNAc(b1-3)Gal(b1-4)GlcNAc(b1-3)Gal(b1-4)GlcNAc(b1-2)[Gal(b1-4)GlcNAc(b1-3)Gal(b1-4)GlcNAc(b1-3)Gal(b1-4)GlcNAc(b1-6)]Man(a1-6)[Gal(b1-4)GlcNAc(b1-3)Gal(b1-4)GlcNAc(b1-3)Gal(b1-4)GlcNAc(b1-2)Man(a1-3)]Man(b1-4)GlcNAc(b1-4)[Fuc(a1-6)]GlcNAc", "method_in_brief": "as §1"}, "[22]": {"target": "Gal(b1-4)GlcNAc(b1-3)Gal(b1-4)GlcNAc(b1-3)Gal(b1-4)GlcNAc(b1-3)Gal(b1-4)GlcNAc(b1-3)Gal(b1-4)GlcNAc(b1-2)[Gal(b1-4)GlcNAc(b1-3)Gal(b1-4)GlcNAc(b1-3)Gal(b1-4)GlcNAc(b1-3)Gal(b1-4)GlcNAc(b1-3)Gal(b1-4)GlcNAc(b1-6)]Man(a1-6)[Gal(b1-4)GlcNAc(b1-3)Gal(b1-4)GlcNAc(b1-3)Gal(b1-4)GlcNAc(b1-3)Gal(b1-4)GlcNAc(b1-3)Gal(b1-4)GlcNAc(b1-2)Man(a1-3)]Man(b1-4)GlcNAc(b1-4)[Fuc(a1-6)]GlcNAc", "method_in_brief": "as §1"}, "[23]": {"target": "Gal4S(b1-4)GlcNAc", "method_in_brief": "as §1"}, "[24]": {"target": "Gal6P(b1-4)GlcNAc", "method_in_brief": "as §1"}, "[25]": {"target": "Gal6S(b1-3)GlcNAc6S", "method_in_brief": "as §1"}, "[26]": {"target": "GalNAc(b1-6)GalNAc", "method_in_brief": "as §1"}, "[27]": {"target": "GalNAc6S(b1-4)GlcNAc", "method_in_brief": "as §1"}},
  "note": "This excerpt belongs to a sample that is enriched for the strongest signals.",
  "data": [
    {"binder": "Nc3LysM-2 (protein) AHVLQARQSVSCDFATAANTGDTCASFAAAWGITEAAFAKLNPGVSCPGNLIAGSEYCVIGTVSTGAPTTTKAATTSTTPPTTTTTTKATTLSTSTTSVSPTGPSPQMPSITSTCNKFYQVQSGDGCWSIEQAQGVSASDFMAWNKAVDAQCDNLWLGYYVCVGVKGGSSPPPTTTTKPASSSAPTPQMPNTVSNCKKFHKVVSGDGCWAIEQAAGISASDFAKWNPYVDAACDNLWLGYYVCIGV", "values": [
      {"measurement": "glycan array binding signal (z-score)", "setting": "[1]", "result": -0.746},
      {"measurement": "glycan array binding signal (z-score)", "setting": "[2]", "result": 0.966},
      {"measurement": "glycan array binding signal (z-score)", "setting": "[3]", "result": -0.335},
      {"measurement": "glycan array binding signal (z-score)", "setting": "[4]", "result": 0.735},
      {"measurement": "glycan array binding signal (z-score)", "setting": "[5]", "result": -1.29},
      {"measurement": "glycan array binding signal (z-score)", "setting": "[6]", "result": 2.21},
      {"measurement": "glycan array binding signal (z-score)", "setting": "[7]", "result": -0.745},
      {"measurement": "glycan array binding signal (z-score)", "setting": "[8]", "result": 2.78},
      {"measurement": "glycan array binding signal (z-score)", "setting": "[9]", "result": -1.2},
      {"measurement": "glycan array binding signal (z-score)", "setting": "[10]", "result": -0.073},
      {"measurement": "glycan array binding signal (z-score)", "setting": "[11]", "result": -0.456},
      {"measurement": "glycan array binding signal (z-score)", "setting": "[12]", "result": -0.185},
      {"measurement": "glycan array binding signal (z-score)", "setting": "[13]", "result": 0.991},
      {"measurement": "glycan array binding signal (z-score)", "setting": "[14]", "result": -0.043},
      {"measurement": "glycan array binding signal (z-score)", "setting": "[15]", "result": 2.73},
      {"measurement": "glycan array binding signal (z-score)", "setting": "[16]", "result": 0.856},
      {"measurement": "glycan array binding signal (z-score)", "setting": "[17]", "result": -0.252},
      {"measurement": "glycan array binding signal (z-score)", "setting": "[18]", "result": -1.18},
      {"measurement": "glycan array binding signal (z-score)", "setting": "[19]", "result": 0.13},
      {"measurement": "glycan array binding signal (z-score)", "setting": "[20]", "result": 2.69},
      {"measurement": "glycan array binding signal (z-score)", "setting": "[21]", "result": 5.8},
      {"measurement": "glycan array binding signal (z-score)", "setting": "[22]", "result": 2.29},
      {"measurement": "glycan array binding signal (z-score)", "setting": "[23]", "result": -1.15},
      {"measurement": "glycan array binding signal (z-score)", "setting": "[24]", "result": -0.044},
      {"measurement": "glycan array binding signal (z-score)", "setting": "[25]", "result": -1.34},
      {"measurement": "glycan array binding signal (z-score)", "setting": "[26]", "result": 0.877},
      {"measurement": "glycan array binding signal (z-score)", "setting": "[27]", "result": 0.893}
    ]}
  ]
}
